Binding signal data for one sequence are collected here from paper PMC7862700, “An all-to-all approach to the identification of sequence-specific readers for epigenetic DNA modifications on cytosine”.

Test in all cases: DAPPL (digital affinity profiling via proximity ligation, sequencing); 10 mM Tris-HCl pH 7.5, 50 mM NaCl, 1 mM DTT, 4% glycerol, room temperature, 30 min; GST-TFs on glutathione beads, 16-mer random dsDNA library, 0.1% formaldehyde crosslink after washing; high values mean tight binding
Assay [1] has as its target T1, FLI1 (Homo sapiens, UniProt Q01543 1-452).
T1 sequence: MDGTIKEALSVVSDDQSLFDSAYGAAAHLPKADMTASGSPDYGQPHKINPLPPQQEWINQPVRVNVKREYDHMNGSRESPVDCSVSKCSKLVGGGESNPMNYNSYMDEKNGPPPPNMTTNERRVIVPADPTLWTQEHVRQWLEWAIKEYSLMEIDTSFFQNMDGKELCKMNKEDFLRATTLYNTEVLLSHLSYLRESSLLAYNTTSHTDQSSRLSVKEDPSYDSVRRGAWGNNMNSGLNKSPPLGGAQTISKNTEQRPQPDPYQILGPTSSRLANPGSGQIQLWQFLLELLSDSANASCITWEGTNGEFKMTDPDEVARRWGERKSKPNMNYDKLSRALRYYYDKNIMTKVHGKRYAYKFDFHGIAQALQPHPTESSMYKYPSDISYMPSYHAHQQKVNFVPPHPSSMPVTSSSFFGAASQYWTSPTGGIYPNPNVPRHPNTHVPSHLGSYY
To be noted: protein: recombinant; tags: N-terminal GST; dsDNA, one strand shown. In short, it runs like this:
(§1)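 Beads coated with glutathione captured GST-fused human transcription factors that had been expressed in yeast, and the factors were then given DNA barcodes and pooled with a tag-only sample. The pools were incubated with 200 nmole of a random double-stranded 16-mer DNA library in Tris/NaCl/DTT/glycerol buffer for 30 min at room temperature, washed, crosslinked with 0.1% formaldehyde and proximity-ligated with BsaI/T4 ligase at 37 °C for 1 h. PCR amplification and Illumina NextSeq500 sequencing came last. Binding signal is each hexamer's read frequency for a factor divided by its frequency for the tag-only sample.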

Assay [2] deals with T2, ERG (Homo sapiens, UniProt P11308 1-479).
T2 sequence: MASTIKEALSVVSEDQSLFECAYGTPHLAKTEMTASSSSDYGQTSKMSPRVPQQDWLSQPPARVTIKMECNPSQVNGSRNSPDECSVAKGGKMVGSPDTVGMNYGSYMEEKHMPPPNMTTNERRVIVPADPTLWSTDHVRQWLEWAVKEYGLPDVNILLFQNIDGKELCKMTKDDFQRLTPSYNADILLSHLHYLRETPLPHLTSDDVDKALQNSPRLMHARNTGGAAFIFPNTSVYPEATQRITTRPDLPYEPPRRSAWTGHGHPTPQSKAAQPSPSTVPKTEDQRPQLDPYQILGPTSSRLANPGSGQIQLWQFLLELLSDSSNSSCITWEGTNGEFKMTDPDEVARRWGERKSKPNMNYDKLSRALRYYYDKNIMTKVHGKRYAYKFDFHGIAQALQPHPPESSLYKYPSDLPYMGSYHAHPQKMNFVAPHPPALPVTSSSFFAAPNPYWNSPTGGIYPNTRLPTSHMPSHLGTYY
Conditions: protein: recombinant; tags: N-terminal GST; dsDNA, one strand shown. A digest of the protocol: as §1

Assay [3] deals with ELF1 (Homo sapiens, UniProt P32519 1-619). To be noted: protein: recombinant; tags: N-terminal GST; dsDNA, one strand shown. In short, it runs like this: as §1
Assay [4] has as its target T3, EHF (Homo sapiens, UniProt Q9NZC4 1-300).
T3 sequence: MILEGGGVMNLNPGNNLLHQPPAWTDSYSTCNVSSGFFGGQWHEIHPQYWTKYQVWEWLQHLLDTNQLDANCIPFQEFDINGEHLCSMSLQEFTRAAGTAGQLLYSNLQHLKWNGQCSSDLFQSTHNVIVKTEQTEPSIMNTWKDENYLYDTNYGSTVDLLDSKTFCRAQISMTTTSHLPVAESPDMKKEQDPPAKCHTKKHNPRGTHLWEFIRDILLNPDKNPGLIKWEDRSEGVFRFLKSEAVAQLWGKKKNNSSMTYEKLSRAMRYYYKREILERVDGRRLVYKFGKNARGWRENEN
Conditions: protein: recombinant; tags: N-terminal GST; dsDNA, one strand shown. In short, it runs like this: as §1

Assay [5] concerns the target SPI1 (Homo sapiens, UniProt P17947 1-270). Conditions: protein: recombinant; tags: N-terminal GST; dsDNA, one strand shown. In short, it runs like this: as §1
In assay [6] the target is SPIB (Homo sapiens, UniProt Q01892 1-262). To be noted: protein: recombinant; tags: N-terminal GST; dsDNA, one strand shown. A digest of the protocol:
as §1

The target in assay [7] is T4, FEV (Homo sapiens, UniProt Q99581 1-238).
T4 sequence: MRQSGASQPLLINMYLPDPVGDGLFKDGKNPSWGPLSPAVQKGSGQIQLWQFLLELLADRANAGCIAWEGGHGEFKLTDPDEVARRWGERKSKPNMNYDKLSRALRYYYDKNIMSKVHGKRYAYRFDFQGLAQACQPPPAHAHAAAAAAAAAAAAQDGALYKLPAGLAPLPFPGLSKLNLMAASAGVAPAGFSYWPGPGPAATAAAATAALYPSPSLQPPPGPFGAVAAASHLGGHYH
Conditions: protein: recombinant; tags: N-terminal GST; dsDNA, one strand shown. In short, it runs like this:
as §1

The target of assay [8] is ETV5 (Homo sapiens, UniProt P41161 1-510). To be noted: protein: recombinant; tags: N-terminal GST; dsDNA, one strand shown. In short, it runs like this:
as §1

Assay [9] addresses HSF1 (Homo sapiens, UniProt Q00613 1-529). To be noted: protein: recombinant; tags: N-terminal GST; chain copies: 3; dsDNA, one strand shown. A digest of the protocol:
as §1

The target in assay [10] is T5, SPIC (Homo sapiens, UniProt Q8N5J4 1-248).
T5 sequence: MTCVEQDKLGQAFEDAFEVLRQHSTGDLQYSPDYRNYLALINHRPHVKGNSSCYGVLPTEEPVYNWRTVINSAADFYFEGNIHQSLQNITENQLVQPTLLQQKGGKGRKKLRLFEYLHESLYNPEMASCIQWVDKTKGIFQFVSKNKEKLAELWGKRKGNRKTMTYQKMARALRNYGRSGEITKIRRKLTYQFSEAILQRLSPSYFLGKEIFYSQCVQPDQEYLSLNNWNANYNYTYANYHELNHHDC
To be noted: protein: recombinant; tags: N-terminal GST; dsDNA, one strand shown. A digest of the protocol: as §1

Assay [11] has as its target ELF4 (Homo sapiens, UniProt Q99607 1-663). Conditions: protein: recombinant; tags: N-terminal GST; dsDNA, one strand shown. In short, it runs like this:
as §1

For assay [12], the target named is T6, ELK4 (Homo sapiens, UniProt P28324-2 1-405).
T6 sequence: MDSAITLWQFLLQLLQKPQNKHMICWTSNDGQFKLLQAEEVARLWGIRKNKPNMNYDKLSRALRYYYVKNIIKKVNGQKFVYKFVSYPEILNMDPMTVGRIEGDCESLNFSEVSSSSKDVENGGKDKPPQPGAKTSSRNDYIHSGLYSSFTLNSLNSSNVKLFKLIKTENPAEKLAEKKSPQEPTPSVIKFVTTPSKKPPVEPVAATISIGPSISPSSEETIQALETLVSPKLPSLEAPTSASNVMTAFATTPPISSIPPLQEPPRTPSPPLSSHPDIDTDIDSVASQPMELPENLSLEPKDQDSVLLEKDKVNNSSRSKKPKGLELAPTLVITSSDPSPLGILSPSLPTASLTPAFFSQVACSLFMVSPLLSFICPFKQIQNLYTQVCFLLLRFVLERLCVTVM
Conditions: protein: recombinant; tags: N-terminal GST; dsDNA, one strand shown. In short, it runs like this: as §1

The target of assay [13] is T7, ETV2 (Homo sapiens, UniProt O00321 1-342).
T7 sequence: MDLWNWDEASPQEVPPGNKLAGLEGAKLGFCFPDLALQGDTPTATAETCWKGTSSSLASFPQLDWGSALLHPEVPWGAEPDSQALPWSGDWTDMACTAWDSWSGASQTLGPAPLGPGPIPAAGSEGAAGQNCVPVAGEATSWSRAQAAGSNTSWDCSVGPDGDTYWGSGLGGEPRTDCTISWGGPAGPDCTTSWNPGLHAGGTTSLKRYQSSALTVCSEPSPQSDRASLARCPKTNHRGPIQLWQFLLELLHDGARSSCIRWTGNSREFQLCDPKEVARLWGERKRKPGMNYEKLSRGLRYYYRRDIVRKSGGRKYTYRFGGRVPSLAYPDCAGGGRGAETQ
Conditions: protein: recombinant; tags: N-terminal GST; dsDNA, one strand shown. In short, it runs like this:
as §1

The target of assay [14] is CRX (Homo sapiens, UniProt O43186 1-299). Conditions: protein: recombinant; tags: N-terminal GST; dsDNA, one strand shown. In short, it runs like this: as §1
Assay [15] addresses ETV1 (Homo sapiens, UniProt P50549 1-477). To be noted: protein: recombinant; tags: N-terminal GST; dsDNA, one strand shown. A digest of the protocol: as §1

Chain of ELF1 (P32519 whole entry): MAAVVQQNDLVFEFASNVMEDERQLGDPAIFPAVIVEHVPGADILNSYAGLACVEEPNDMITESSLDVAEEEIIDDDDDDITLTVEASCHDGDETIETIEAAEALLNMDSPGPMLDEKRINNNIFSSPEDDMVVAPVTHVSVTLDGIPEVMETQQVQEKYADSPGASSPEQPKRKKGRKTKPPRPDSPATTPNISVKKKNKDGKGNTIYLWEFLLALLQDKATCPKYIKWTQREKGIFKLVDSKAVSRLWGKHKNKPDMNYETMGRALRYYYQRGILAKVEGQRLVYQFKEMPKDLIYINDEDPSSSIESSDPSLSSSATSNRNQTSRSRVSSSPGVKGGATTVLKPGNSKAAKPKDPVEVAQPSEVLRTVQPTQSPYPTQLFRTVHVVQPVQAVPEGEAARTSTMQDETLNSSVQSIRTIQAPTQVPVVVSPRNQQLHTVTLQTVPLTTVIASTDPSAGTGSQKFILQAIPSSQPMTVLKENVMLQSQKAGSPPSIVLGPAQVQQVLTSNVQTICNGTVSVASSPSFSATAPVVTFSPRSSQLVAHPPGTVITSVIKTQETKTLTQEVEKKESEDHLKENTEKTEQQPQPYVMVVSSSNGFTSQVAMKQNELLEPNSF
Chain of ELF4 (Q99607 whole entry): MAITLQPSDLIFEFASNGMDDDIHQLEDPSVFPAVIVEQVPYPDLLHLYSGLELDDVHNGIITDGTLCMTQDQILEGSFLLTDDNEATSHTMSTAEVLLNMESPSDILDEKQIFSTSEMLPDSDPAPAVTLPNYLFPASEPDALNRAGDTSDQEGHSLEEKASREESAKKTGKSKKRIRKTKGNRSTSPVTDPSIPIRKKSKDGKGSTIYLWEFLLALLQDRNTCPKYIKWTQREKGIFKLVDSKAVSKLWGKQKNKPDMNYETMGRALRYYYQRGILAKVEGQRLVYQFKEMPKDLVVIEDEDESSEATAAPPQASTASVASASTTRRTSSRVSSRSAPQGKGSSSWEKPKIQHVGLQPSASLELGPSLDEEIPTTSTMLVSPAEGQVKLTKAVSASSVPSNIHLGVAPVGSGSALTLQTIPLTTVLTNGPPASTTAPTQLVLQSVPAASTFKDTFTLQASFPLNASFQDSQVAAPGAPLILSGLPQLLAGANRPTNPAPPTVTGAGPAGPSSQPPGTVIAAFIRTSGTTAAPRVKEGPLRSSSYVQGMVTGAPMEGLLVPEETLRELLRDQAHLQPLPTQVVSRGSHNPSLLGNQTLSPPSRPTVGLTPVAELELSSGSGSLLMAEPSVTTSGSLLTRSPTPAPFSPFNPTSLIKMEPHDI
Chain of ETV1 (P50549 whole entry): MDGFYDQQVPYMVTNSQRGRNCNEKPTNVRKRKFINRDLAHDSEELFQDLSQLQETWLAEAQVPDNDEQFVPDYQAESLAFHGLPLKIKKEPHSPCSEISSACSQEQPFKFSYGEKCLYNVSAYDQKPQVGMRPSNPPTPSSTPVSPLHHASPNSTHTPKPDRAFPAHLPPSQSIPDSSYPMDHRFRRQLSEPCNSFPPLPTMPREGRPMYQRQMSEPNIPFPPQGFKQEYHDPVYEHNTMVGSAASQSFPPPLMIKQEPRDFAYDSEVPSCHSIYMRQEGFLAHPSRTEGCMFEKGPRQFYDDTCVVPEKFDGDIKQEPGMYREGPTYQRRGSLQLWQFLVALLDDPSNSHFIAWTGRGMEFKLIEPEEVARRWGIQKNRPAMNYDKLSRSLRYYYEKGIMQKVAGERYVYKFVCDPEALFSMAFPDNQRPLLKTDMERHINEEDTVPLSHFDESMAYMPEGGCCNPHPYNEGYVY
Chain of CRX (O43186 whole entry): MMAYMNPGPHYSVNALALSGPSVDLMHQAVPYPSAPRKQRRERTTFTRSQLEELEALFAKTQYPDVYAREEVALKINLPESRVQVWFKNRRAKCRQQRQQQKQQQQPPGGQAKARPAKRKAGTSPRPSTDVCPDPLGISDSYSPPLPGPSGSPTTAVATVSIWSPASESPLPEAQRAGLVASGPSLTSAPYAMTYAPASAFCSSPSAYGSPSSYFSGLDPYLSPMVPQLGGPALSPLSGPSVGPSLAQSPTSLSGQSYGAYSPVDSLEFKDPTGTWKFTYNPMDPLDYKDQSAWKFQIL
Chain of ETV5 (P41161 whole entry): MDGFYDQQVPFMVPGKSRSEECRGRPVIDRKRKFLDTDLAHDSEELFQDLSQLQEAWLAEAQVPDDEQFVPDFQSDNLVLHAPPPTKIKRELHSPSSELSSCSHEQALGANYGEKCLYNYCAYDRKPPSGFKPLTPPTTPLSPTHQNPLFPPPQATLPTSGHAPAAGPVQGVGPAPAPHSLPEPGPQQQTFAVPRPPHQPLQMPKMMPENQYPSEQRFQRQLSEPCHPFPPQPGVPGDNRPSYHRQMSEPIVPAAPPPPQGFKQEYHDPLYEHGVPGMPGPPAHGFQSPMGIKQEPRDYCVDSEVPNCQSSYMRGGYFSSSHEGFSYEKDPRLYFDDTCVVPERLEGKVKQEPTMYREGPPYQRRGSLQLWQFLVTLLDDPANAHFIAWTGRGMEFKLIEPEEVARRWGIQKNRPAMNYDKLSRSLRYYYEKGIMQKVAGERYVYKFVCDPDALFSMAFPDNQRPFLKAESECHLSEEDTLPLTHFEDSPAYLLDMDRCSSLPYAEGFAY
Chain of SPIB (Q01892 whole entry): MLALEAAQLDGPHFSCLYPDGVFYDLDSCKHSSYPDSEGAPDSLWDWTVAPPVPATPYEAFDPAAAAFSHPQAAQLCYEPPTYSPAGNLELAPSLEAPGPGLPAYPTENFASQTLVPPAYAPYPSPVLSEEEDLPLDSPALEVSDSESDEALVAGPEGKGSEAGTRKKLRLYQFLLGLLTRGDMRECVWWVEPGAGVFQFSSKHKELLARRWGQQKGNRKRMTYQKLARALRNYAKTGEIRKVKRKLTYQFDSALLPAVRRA
Chain of HSF1 (Q00613 whole entry): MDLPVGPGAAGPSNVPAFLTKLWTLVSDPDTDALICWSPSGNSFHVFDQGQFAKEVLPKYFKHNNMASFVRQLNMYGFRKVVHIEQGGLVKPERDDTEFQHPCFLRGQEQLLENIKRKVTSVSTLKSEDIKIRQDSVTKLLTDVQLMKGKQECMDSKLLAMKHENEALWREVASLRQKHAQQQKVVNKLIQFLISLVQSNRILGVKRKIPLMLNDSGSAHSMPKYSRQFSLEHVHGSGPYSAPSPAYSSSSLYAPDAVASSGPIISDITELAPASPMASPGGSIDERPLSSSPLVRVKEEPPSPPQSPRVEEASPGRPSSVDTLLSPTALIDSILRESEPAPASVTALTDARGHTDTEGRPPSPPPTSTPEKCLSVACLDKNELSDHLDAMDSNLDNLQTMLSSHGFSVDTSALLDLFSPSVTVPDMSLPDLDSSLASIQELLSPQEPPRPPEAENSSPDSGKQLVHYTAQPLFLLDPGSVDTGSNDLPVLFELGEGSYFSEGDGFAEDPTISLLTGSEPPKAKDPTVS

As to CGAAAT, the binding signal in [1] was 1.05 fold enrichment (6-mer frequency, TF over GST control); in assay [2], 1.02 fold enrichment (6-mer frequency, TF over GST control); in assay [3], 1.01 fold enrichment (6-mer frequency, TF over GST control); in [4], 1.07 fold enrichment (6-mer frequency, TF over GST control); in assay [5], 1.09 fold enrichment (6-mer frequency, TF over GST control); in assay [6], 1.07 fold enrichment (6-mer frequency, TF over GST control). Further, the binding signal in [7] was 1 fold enrichment (6-mer frequency, TF over GST control); in [8], 1 fold enrichment (6-mer frequency, TF over GST control); in assay [9], 1.4 fold enrichment (6-mer frequency, TF over GST control); in assay [10] it was 1.01 fold enrichment (6-mer frequency, TF over GST control); in assay [11] it was 1.01 fold enrichment (6-mer frequency, TF over GST control); in [12], 1.18 fold enrichment (6-mer frequency, TF over GST control). Further, the binding signal in [13] is 1.06 fold enrichment (6-mer frequency, TF over GST control); in assay [14], 1.07 fold enrichment (6-mer frequency, TF over GST control); in [15], 1.02 fold enrichment (6-mer frequency, TF over GST control).
